Assay results as given in PubChem BioAssay (NCI).
This is part of a sample that, as a whole, favours compounds with a hit. Of some 79,000 tested, about 15% had one in any assay. Activity calls are given as the source filed them. No stated cut-off is given here; in the data, active means growth inhibition above about 70%; inactive means the rest.

What was measured:
[1] = NCI Yeast Anticancer Drug Screen. Data for the rad50 strain (AID 155);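 further: 0% = growth of vehicle-only cultures of the same strain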; settings: S. cerevisiae rad50 strain growth inhibition, active compounds read high
How it was run: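 Relative growth inhibition (compound vs vehicle) was measured in yeast with a defined repair-gene alteration.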

[2] = NCI Yeast Anticancer Drug Screen. Data for the mec2-1 strain (AID 157); settings: S. cerevisiae mec2-1 strain, active compounds read high
How it was run: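 Readout is yeast growth inhibition, normalised to vehicle-treated controls, in the mec2-1 strain exposed to compound.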

[3] = NCI Yeast Anticancer Drug Screen. Data for the sgs1 mgt1 strain (AID 161);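 further: 0% = growth of cultures given vehicle only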; settings: S. cerevisiae sgs1 mgt1 strain, active compounds read high
How it was run: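 Compounds are added to genetically altered yeast, and growth is compared with cultures given vehicle alone to give percent inhibition.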

[4] = NCI Yeast Anticancer Drug Screen. Data for the cln2 rad14 strain (AID 165);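 further: 0% = growth equal to vehicle treated cultures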; settings: S. cerevisiae cln2 rad14 strain, active compounds read high
How it was run: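 Relative to vehicle controls, growth inhibition of compound-treated cln2 rad14 yeast was recorded.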

[5] = NCI Yeast Anticancer Drug Screen. Data for the bub3 strain (AID 167); settings: S. cerevisiae bub3 mutant strain, active compounds read high
How it was run: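 Screening used yeast with an engineered genetic alteration affecting cell cycle control. Compound-exposed cultures were compared with vehicle cultures, and reduced growth was taken as inhibition.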

[6] = NCI Yeast Anticancer Drug Screen. Data for the mlh1 rad18 strain (AID 175); settings: S. cerevisiae mlh1 rad18 strain growth inhibition, active compounds read high
How it was run: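 Test agents were incubated with a yeast strain of defined genotype (DNA damage repair defect). Inhibition of growth was derived by comparison with vehicle-exposed cultures.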

[7] = at 5.0 µM (retest, dose inferred, filed as 0.5)
[8] = at 50.0 µM (retest, dose inferred, filed as 5.0)

Measured: growth inhibition

COc1ccc(C2CC(c3c(O)ccc4ccccc34)=NN2)cc1OC (configuration not stated)
active: [1]; [8] 97% | [1]; at 50.0 µM 89.2% | [2]; [8] 97% | [2]; at 50.0 µM 91.8% | [3]; [8] 97% | [3]; at 50.0 µM 90.4% | [4]; [8] 97% | [4]; at 50.0 µM 90.2% | [5]; [8] 96% | [5]; at 50.0 µM 90.5% | [6]; [8] 97% | [6]; at 50.0 µM 89.7%
inactive: [1]; [7] -4% | [2]; [7] -3% | [3]; [7] -6% | [4]; [7] -11% | [5]; [7] 8% | [6]; [7] -1%

Oc1[nH]c2ccccc2c1N=NC(=S)N1CCCC1
inactive: [1]; [7] 15% | [1]; [8] 65% | [1]; at 50.0 µM 33.5% | [2]; [7] 5% | [2]; [8] 64% | [2]; at 50.0 µM 58.6% | [3]; [7] 7% | [3]; [8] 42% | [3]; at 50.0 µM 54.6% | [4]; [7] 11% | [4]; [8] 48% | [4]; at 50.0 µM 55% | [5]; [7] 26% | [5]; at 50.0 µM 61.6% | [6]; [7] 13% | [6]; [8] 68% | [6]; at 50.0 µM 57.8%
active: [5]; [8] 74%

CC(Br)C(=O)c1ccc(OCc2ccccc2)cc1 (configuration not stated)
inactive: [1]; [7] 15% | [2]; [7] 14% | [3]; [7] 8% | [4]; [7] 22% | [5]; [7] 6% | [6]; [7] 13%
active: [1]; [8] 84% | [1]; at 50.0 µM 90.7% | [2]; [8] 99% | [2]; at 50.0 µM 94.2% | [3]; [8] 75% | [3]; at 50.0 µM 89.9% | [4]; [8] 78% | [4]; at 50.0 µM 92.3% | [5]; [8] 99% | [5]; at 50.0 µM 90% | [6]; [8] 94% | [6]; at 50.0 µM 77.9%

CN(C)N=Nc1ccc2[nH]c(=O)[nH]c2c1
inactive: [1]; [7] 16% | [1]; [8] 18% | [1]; at 50.0 µM 53% | [2]; [7] 5% | [2]; [8] 9% | [2]; at 50.0 µM 38.8% | [3]; [7] 16% | [3]; [8] -18% | [3]; at 50.0 µM 12.6% | [4]; [7] 13% | [4]; [8] -54% | [4]; at 50.0 µM 29.1% | [5]; [7] 14% | [5]; [8] -11% | [6]; [7] 19% | [6]; [8] 19%
active: [5]; at 50.0 µM 74% | [6]; at 50.0 µM 72.5%

C1=CN2C(c3ccccc3)=NN(c3ccccc3)[C@@H]2c2ccccc21
inactive: [1]; [7] -4% | [1]; at 50.0 µM 60.6% | [2]; [7] -6% | [2]; [8] 53% | [2]; at 50.0 µM 42% | [3]; [7] -3% | [3]; [8] 50% | [3]; at 50.0 µM 56.3% | [4]; [7] 0% | [4]; [8] 22% | [4]; at 50.0 µM 27.8% | [5]; [7] 1% | [5]; at 50.0 µM 59.5% | [6]; [7] 2% | [6]; at 50.0 µM 54.8%
active: [1]; [8] 70% | [5]; [8] 79% | [6]; [8] 72%

O=C(NCCNCCNCCNC(=O)c1cc(-c2ccccc2)nc2ccccc12)c1cc(-c2ccccc2)nc2ccccc12
inactive: [1]; [7] -16% | [1]; [8] 57% | [2]; [7] -10% | [2]; [8] 63% | [3]; [7] -7% | [3]; [8] 41% | [4]; [7] 18% | [4]; [8] 64% | [5]; [7] -25% | [6]; [7] -4%
active: [1]; at 50.0 µM 98.7% | [2]; at 50.0 µM 99.2% | [3]; at 50.0 µM 98.8% | [4]; at 50.0 µM 99% | [5]; [8] 86% | [5]; at 50.0 µM 99.2% | [6]; [8] 88% | [6]; at 50.0 µM 99%

Nc1ccc2c(c1)[nH]c(=O)c1ccc(Cl)cc12
inactive: [1]; [7] -63% | [2]; [7] -32% | [3]; [7] -32% | [4]; [7] -30% | [5]; [7] -52% | [6]; [7] -56%
active: [1]; [8] 94% | [1]; at 50.0 µM 98.2% | [2]; [8] 82% | [2]; at 50.0 µM 90.5% | [3]; [8] 83% | [3]; at 50.0 µM 93.1% | [4]; [8] 85% | [4]; at 50.0 µM 92.5% | [5]; [8] 91% | [5]; at 50.0 µM 78.9% | [6]; [8] 93% | [6]; at 50.0 µM 97%

CCOC(=O)/C(C#N)=C/c1ccccc1Br
inactive: [1]; [7] 11% | [1]; [8] 18% | [1]; at 50.0 µM 50% | [2]; [7] -19% | [2]; [8] 3% | [2]; at 50.0 µM 20.4% | [3]; [7] 7% | [3]; [8] 13% | [3]; at 50.0 µM -0.75% | [4]; [7] 39% | [4]; [8] 17% | [4]; at 50.0 µM 3.6% | [5]; [7] 31% | [5]; [8] 20% | [5]; at 50.0 µM 1.2% | [6]; [7] -9% | [6]; [8] -4% | [6]; at 50.0 µM 6.6%

COC(=O)c1ccc(SCCC(=O)CCl)cc1
active: [1]; [8] 99% | [1]; at 50.0 µM 99.3% | [2]; [8] 99% | [2]; at 50.0 µM 99.2% | [3]; [8] 99% | [3]; at 50.0 µM 99% | [4]; [8] 99% | [4]; at 50.0 µM 98.7% | [5]; [8] 99% | [5]; at 50.0 µM 99.4% | [6]; [8] 99% | [6]; at 50.0 µM 99%
inactive: [1]; [7] 23% | [2]; [7] 25% | [3]; [7] 24% | [4]; [7] 14% | [5]; [7] 38% | [6]; [7] 27%
